We go through 11 molecules from PubChem BioAssay.

A short description of this test: small-molecule microarray binders of probe aWnt5a, primary screen, biochemical, biotinylated probe, 635/667 nm fluorescence (AID 1113).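 Also: score merges 667 nm fluorescence intensity with signal-to-noise per printed feature.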 The conditions noted are these: higher = more signal.
For the molecule `CC(C)N1C(=O)c2ccccc2[C@](C)(C(=O)NCCCN(C)C)[C@@H]1c1ccc(CO)cc1`, the composite z-score was -0.152.

In the case of `O=C1C2C=CC(C(O)c3ccc(-c4ccccc4)s3)N(Nc3ccccc3F)C2C(=O)N1c1ccccc1` (stereo unspecified), the composite z-score is -0.0758.

As to `CN1C(=O)C2C(C1=O)C1C=C(c3ccc(CO)cc3)C2C(C2CC2)N1Cc1sc2ccccc2c1Cl` (stereo unspecified), the composite z-score is 0.0561.

In the case of `CO[C@H]1O[C@H](CO)[C@@H](OC(=O)Nc2ccc3c(c2)OCO3)[C@H](OC(=O)Nc2ccc3c(c2)OCO3)[C@H]1OC(=O)Nc1ccc2c(c1)OCO2`, the composite z-score is 0.0037.

The molecule `C=CC[C@]1(C(=O)NCCN2CCOCC2)N=C(c2ccc(OCCCO)cc2)O[C@H]1c1ccccc1N=[N+]=[N-]` registered a composite z-score of 0.048.

The molecule `C=CCNC(=O)[C@@H]1[C@H]2C(=O)O[C@H](c3ccccc3)[C@H](c3ccccc3)N2[C@H](c2ccccc2OCCO)[C@@]12C(=O)N(C(=O)OCCOC)c1ccc(C#CCC(C(=O)OC)C(=O)OC)cc12` showed a composite z-score of 0.826.

`CC(C)[C@H]1COC(=O)N1C(=O)[C@H]1[C@@H](c2ccccc2)N(c2ccccc2)O[C@@H]1C` returned a composite z-score of -0.1.

`O=C1O[C@@H](c2ccccc2)[C@@H](c2ccccc2)N2[C@@H](c3ccc(O)cc3)[C@]3(C(=O)Nc4ccc(C#CCCO)cc43)[C@@H](C(=O)O)[C@H]12` showed a composite z-score of 0.485.

`Cc1ccc(S[C@]2(C(=O)NCCCN(C)C)CC(=O)N(C(C)C)[C@@H]2c2ccc(CO)cc2I)cc1` displayed a composite z-score of -0.0748.

In turn, `Cc1ccc(N2C(=O)c3ccccc3[C@](C)(C(=O)NCCN3CCOCC3)[C@@H]2c2ccc(CO)cc2)nc1` registered a composite z-score of -0.228.

Molecule `COC(=O)C(CC#Cc1ccc2c(c1)[C@]1(C(=O)N2)[C@H](C(=O)N2CCCCCCC2)[C@H]2C(=O)O[C@H](c3ccccc3)[C@H](c3ccccc3)N2[C@@H]1c1ccccc1OCCO)C(=O)OC` showed a composite z-score of 1.59.
